Several values for one entry are separate records, joined by “and”; a condition that tells them apart may be missing. Equal values may be shown once. In all, about 5,500 compounds went through this assay and about 2,000 (36%) were called active. Another 18% or so got no clear call; they are omitted. Rule as the data show it: active = normalized growth mostly below about 0.91 (no sharp cut-off); inconclusive = no clear call, values can overlap the other calls; inactive = mostly above about 0.92. This is one part of the list.
Assay: chemical genetic growth profiling, strain panel (AID 1159580);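 also: tested at 20 µM; growth read once vehicle control cultures reached saturation at 30 °C; 1 = growth at the plate median or of vehicle wells; lower values mean less growth of the strain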
Conditions: S. cerevisiae deletion strains, growth OD

In the case of `CCC(=O)O[C@H]1[C@H](O[C@@H]2[C@@H](C)[C@H](O[C@H]3C[C@@](C)(OC)[C@@H](O)[C@H](C)O3)[C@@H](C)C(=O)O[C@H](CC)[C@@](C)(O)[C@H](O)[C@@H](C)C(=O)[C@H](C)C[C@@]2(C)O)O[C@H](C)C[C@@H]1N(C)C`, the normalized growth (locus YAL013W, strain DEP1, stronger effect = lower value) is reported as 0.996 (inactive), the normalized growth (locus YAL021C, strain ccr4, stronger effect = lower value) is reported as 0.958 (inactive) and the normalized growth (locus YAL026C, strain drs2, stronger effect = lower value) is reported as 0.942 (inactive). The normalized growth (locus YAL030W, strain snc1, stronger effect = lower value) was 0.984 (inactive), the normalized growth (locus YBL061C, strain skt5, stronger effect = lower value) was 0.973 (inactive) and the normalized growth (locus YBR009C, strain hhf1, stronger effect = lower value) was 0.797 (active). The normalized growth (locus YBR021W, strain FUR4, stronger effect = lower value) was 0.232 (active), the normalized growth (locus YBR023C, strain chs3, stronger effect = lower value) was 0.894 (active) and the normalized growth (locus YBR171W, strain sec66, stronger effect = lower value) was 1.01 (inactive). For the same molecule, the normalized growth (locus YBR229C, strain ROT2, stronger effect = lower value) was 1.02 (inactive), the normalized growth (locus YBR231C, strain swc5, stronger effect = lower value) was 0.836 (active) and the normalized growth (locus YBR279W, strain paf1, stronger effect = lower value) was 0.911 (active). The normalized growth (locus YCL011C, strain gbp2, stronger effect = lower value) was 0.823 (active), the normalized growth (locus YCL016C, strain dcc1, stronger effect = lower value) was 0.912 (active) and the normalized growth (locus YCL029C, strain bik1, stronger effect = lower value) was 0.988 (inactive). The normalized growth (locus YCL061C, strain MRC1, stronger effect = lower value) was 0.949 (inactive), the normalized growth (locus YCL069W, strain vba3, stronger effect = lower value) was 0.899 (active) and the normalized growth (locus YCR088W, strain abp1, stronger effect = lower value) was 1.02 (inactive). For the same molecule, the normalized growth (locus YDL005C, strain med2, stronger effect = lower value) was 0.984 (inactive), the normalized growth (locus YDL035C, strain GPR1, stronger effect = lower value) was 0.915 (inactive) and the normalized growth (locus YDL040C, strain nat1, stronger effect = lower value) was 1.01 (inactive). The normalized growth (locus YDL074C, strain BRE1, stronger effect = lower value) was 0.809 (inactive), the normalized growth (locus YDL101C, strain DUN1, stronger effect = lower value) was 0.959 (inactive) and the normalized growth (locus YDL134C, strain PPH21, stronger effect = lower value) was 0.91 (inactive). For the same molecule, the normalized growth (locus YDL185W, strain tfp1, stronger effect = lower value) was 1.01 (inactive), the normalized growth (locus YDL192W, strain arf1, stronger effect = lower value) was 1 (inactive) and the normalized growth (locus YDR001C, strain nth1, stronger effect = lower value) was 1.02 (inactive). The normalized growth (locus YDR069C, strain doa4, stronger effect = lower value) was 1.04 (inactive), the normalized growth (locus YDR101C, strain arx1, stronger effect = lower value) was 1 (inactive) and the normalized growth (locus YDR137W, strain rgp1, stronger effect = lower value) was 1.18 [resistant] (active). The normalized growth (locus YDR159W, strain sac3, stronger effect = lower value) was 0.826 (active), the normalized growth (locus YDR162C, strain NBP2, stronger effect = lower value) was 0.944 (inactive) and the normalized growth (locus YDR195W, strain ref2) was 1.22 [resistant] (active). For the same molecule, the normalized growth (locus YDR297W, strain sur2, stronger effect = lower value) was 0.942 (inactive), the normalized growth (locus YDR318W, strain mcm21, stronger effect = lower value) was 0.99 (inactive) and the normalized growth (locus YDR334W, strain swr1, stronger effect = lower value) was 0.957 (inactive). For the same molecule, the normalized growth (locus YDR335W, strain msn5, stronger effect = lower value) was 0.877 (active), the normalized growth (locus YDR388W, stronger effect = lower value) was 0.972 (inactive) and the normalized growth (locus YDR392W, strain spt3, stronger effect = lower value) was 0.292 (active). The normalized growth (locus YDR502C, strain sam2, stronger effect = lower value) was 1.01 (inactive), the normalized growth (locus YEL003W, strain gim4, stronger effect = lower value) was 0.862 (active) and the normalized growth (locus YEL037C, strain rad23, stronger effect = lower value) was 0.971 (inactive). For the same molecule, the normalized growth (locus YEL061C, strain CIN8 (second series), stronger effect = lower value) was 0.875 (active), the normalized growth (locus YEL061C, strain CIN8, stronger effect = lower value) was 0.97 (inactive) and the normalized growth (locus YER015W, strain faa2, stronger effect = lower value) was 0.975 (inactive). For the same molecule, the normalized growth (locus YER016W, strain bim1, stronger effect = lower value) was 0.965 (inactive), the normalized growth (locus YER110C, stronger effect = lower value) was 0.967 (inactive) and the normalized growth (locus YER111C, strain swi4, stronger effect = lower value) was 0.867 (active). The normalized growth (locus YER155C, strain BEM2 (second series), stronger effect = lower value) was 0.32 (active), the normalized growth (locus YER155C, strain BEM2, stronger effect = lower value) was 1.03 (inactive) and the normalized growth (locus YER167W, strain BCK2, stronger effect = lower value) was 0.971 (inactive). The normalized growth (locus YFR010W, strain ubp6, stronger effect = lower value) was 0.911 (inactive), the normalized growth (locus YGL078C, strain dbp3, stronger effect = lower value) was 0.995 (inactive) and the normalized growth (locus YGL086W, strain mad1, stronger effect = lower value) was 0.994 (inactive). For the same molecule, the normalized growth (locus YGL167C, strain pmr1, stronger effect = lower value) was 1 (inactive), the normalized growth (locus YGL173C, strain kem1, stronger effect = lower value) was 0.938 (inactive) and the normalized growth (locus YGL227W, strain vid30, stronger effect = lower value) was 1.01 (inactive). The normalized growth (locus YGL240W, strain doc1, stronger effect = lower value) was 0.731 (active), the normalized growth (locus YGL248W, strain PDE1, stronger effect = lower value) was 0.918 (inactive) and the normalized growth (locus YGL253W, strain hxk2, stronger effect = lower value) was 0.671 (active). The normalized growth (locus YGR078C, strain PAC10, stronger effect = lower value) was 0.797 (active), the normalized growth (locus YGR135W, strain pre9, stronger effect = lower value) was 0.92 (inactive) and the normalized growth (locus YGR252W, strain gcn5, stronger effect = lower value) was 0.695 (active). The normalized growth (locus YHR013C, strain ard1, stronger effect = lower value) was 0.722 (active), the normalized growth (locus YHR027C, strain rpn1, stronger effect = lower value) was 1 (inactive) and the normalized growth (locus YHR030C, strain SLT2, stronger effect = lower value) was 1.02 (inactive) and 0.875 (inactive). For the same molecule, the normalized growth (locus YHR079C, strain IRE1 (second series), stronger effect = lower value) was 1.01 (inactive), the normalized growth (locus YHR079C, strain IRE1, stronger effect = lower value) was 0.874 (inactive) and the normalized growth (locus YHR094C, strain hxt1, stronger effect = lower value) was 1.01 (inactive). For the same molecule, the normalized growth (locus YHR129C, strain ARP1, stronger effect = lower value) was 0.99 (inactive), the normalized growth (locus YHR142W, strain chs7, stronger effect = lower value) was 0.7 (active) and the normalized growth (locus YHR200W, strain rpn10, stronger effect = lower value) was 1.01 (inactive). For the same molecule, the normalized growth (locus YIL066C, strain RNR3, stronger effect = lower value) was 0.8 (active), the normalized growth (locus YIL073C, strain SPO22, stronger effect = lower value) was 1.05 (inactive) and the normalized growth (locus YIL125W, strain kgd1, stronger effect = lower value) was 1.02 (inactive). The normalized growth (locus YIR030C, strain dcg1, stronger effect = lower value) was 1.02 (inactive), the normalized growth (locus YJL092W, strain hpr5, stronger effect = lower value) was 1.01 (inactive) and the normalized growth (locus YJL095W, strain BCK1 (second series), stronger effect = lower value) was 0.993 (inactive). For the same molecule, the normalized growth (locus YJL095W, strain BCK1, stronger effect = lower value) was 0.975 (inactive) and 0.864 (active), the normalized growth (locus YJL115W, strain asf1, stronger effect = lower value) was 1.03 (inactive) and the normalized growth (locus YJL129C, strain trk1, stronger effect = lower value) was 0.7 (active). The normalized growth (locus YJL134W, strain LCB3, stronger effect = lower value) was 1.02 (inactive), the normalized growth (locus YJL154C, strain vps35, stronger effect = lower value) was 1.01 (inactive) and the normalized growth (locus YJL164C, strain tpk1, stronger effect = lower value) was 0.832 (active). The normalized growth (locus YJL166W, strain qcr8, stronger effect = lower value) was 0.813 (active), the normalized growth (locus YJL168C, strain set2, stronger effect = lower value) was 1.01 (inactive) and the normalized growth (locus YJL187C, strain SWE1 (second series), stronger effect = lower value) was 0.967 (inactive). For the same molecule, the normalized growth (locus YJR043C, strain POL32, stronger effect = lower value) was 0.832 (active).

Source: PubChem BioAssay AID1159580 (chemical genetic matrix, 2015)
